Laboratory results published in PubChem BioAssay (Tox21).
Results filed as inconclusive are left out. Activity calls are given as the source filed them. Unless noted, calls come from the whole dose curve; as a rule, active = well fitted curve in the direction sought with a large enough effect in the repeat runs; inconclusive = weak or mixed curves; inactive = no such curve, though single readings can be large; an effect the other way counts as inactive or inconclusive.

Legend:
[1] = qHTS assay to identify small molecule agonists of the vitamin D receptor (VDR) signaling pathway - cell viability counter screen (AID 743224); note: series mostly up to about 63 µM; nearly all actives have a fitted effect of over 50% in size
Summary of the method: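 Plated VDR-bla cells (4 h, 37C) received compound, incubated 16 h, then LiveBLAzer substrate 2 h RT; CellTiter-Glo added afterwards, luminescence read at 30 min.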

[2] = qHTS assay to identify small molecule antagonists of the vitamin D receptor (VDR) signaling pathway - cell viability counter screen (AID 743225); note: nearly all actives have a fitted effect of over 50% in size
Summary of the method: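 Parallel cytotoxicity test: VDR-UAS-bla HEK 293T, 3 nM (final) 1-alpha,25-dihydroxyvitamin D3 with test compound, 16 h, 37C. Endpoint is CellTiter-Glo luminescence in the same wells.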

[3] = qHTS assay to identify small molecule agonists of the NFkB signaling pathway - cell viability counter screen (AID 1159515; calls by dose curve; note: series mostly up to about 61 µM; nearly all actives have a fitted effect of over 55% in size)
Summary of the method: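 Using the same wells as the NFkB reporter read, ME-180 NFkB-bla cells given compounds for 5 hr were assessed for viability via CellTiter-Glo, with luminescence taken after a 30 min room-temperature incubation.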

[4] = qHTS assay to identify small molecule agonists of the endoplasmic reticulum stress response signaling pathway (AID 1159516; active = well fitted activation curve with a large enough effect in the signal ratio in the repeat runs, not every such curve was filed as active; the % refers to the signal ratio)
Summary of the method: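 An ESRE-bla HeLa cell assay: compounds were pin-transferred from DMSO onto overnight-plated cells and left 5 hr at 37 C. Substrate was then loaded for 2 hr at room temperature before reading fluorescence at 460 nm and 530 nm.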

[5] = qHTS assay to identify small molecule agonists of the endoplasmic reticulum stress response signaling pathway - cell viability counter screen (AID 1159517; calls by dose curve;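 note: HeLa cells carrying an ER stress response element beta-lactamase reporter; series mostly up to about 61 µM; nearly all actives have a fitted effect of over 50% in size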)
Summary of the method: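 CellTiter-Glo was added to wells already read for beta-lactamase FRET, and luminescence was recorded 30 min later. Cells: ESRE-bla HeLa, 1,500 per well, compound exposure 5 hr at 37 C.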

[6] = qHTS assay to identify small molecule antagonists of the retinoid-related orphan receptor gamma (ROR-gamma) signaling pathway - cell viability counter screen (AID 1159520); note: nearly all actives have a fitted effect of over 50% in size
Summary of the method: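 Tet-on ROR gamma CHO cells (1,000/well) were plated 4 hr, given compounds in DMSO for 2 hr at 37 C, then induced with 1 uM final doxycycline for 16 hr. Viability was read as ATP by CellTiter-Glo luminescence after 30 min.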

[7] = target: Nuclear receptor ROR-gamma (Homo sapiens) (UniProt P51449); test: qHTS assay to identify small molecule antagonists of the retinoid-related orphan receptor gamma (ROR-gamma) signaling pathway (AID 1159521)
Summary of the method: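 Decreased RORE-driven luciferase luminescence indicates antagonism. Tet-on RORγ CHO cells received compound, then 1 uM final doxycycline 2 h later; signal read after 16 h incubation.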

[8] = qHTS assay to identify small molecule agonists of the AP-1 signaling pathway - cell viability counter screen (AID 1159525; calls by dose curve; note: nearly all actives have a fitted effect of over 55% in size)
Summary of the method: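 ME-180 AP-1-bla, 2500 cells/well, Opti-MEM + 0.5% dialyzed FBS; overnight 37 °C; cpd 15-pt titration, 5 h 37 °C; CellTiter-Glo 30 min RT; luminescence read; normalised to TOAB and DMSO controls.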

[9] = qHTS assay to identify small molecule agonists of the AP-1 signaling pathway (AID 1159526; calls by dose curve)
[10] = target: Retinoic acid receptor RXR-alpha (Homo sapiens) (UniProt P19793); test: qHTS assay to identify small molecule agonists of the RXR signaling pathway (AID 1159527; calls by dose curve; note: nearly all actives have a fitted effect of over 35% in size)
Retinoic acid receptor RXR-alpha (Homo sapiens), sequence (P19793 whole entry, looked up): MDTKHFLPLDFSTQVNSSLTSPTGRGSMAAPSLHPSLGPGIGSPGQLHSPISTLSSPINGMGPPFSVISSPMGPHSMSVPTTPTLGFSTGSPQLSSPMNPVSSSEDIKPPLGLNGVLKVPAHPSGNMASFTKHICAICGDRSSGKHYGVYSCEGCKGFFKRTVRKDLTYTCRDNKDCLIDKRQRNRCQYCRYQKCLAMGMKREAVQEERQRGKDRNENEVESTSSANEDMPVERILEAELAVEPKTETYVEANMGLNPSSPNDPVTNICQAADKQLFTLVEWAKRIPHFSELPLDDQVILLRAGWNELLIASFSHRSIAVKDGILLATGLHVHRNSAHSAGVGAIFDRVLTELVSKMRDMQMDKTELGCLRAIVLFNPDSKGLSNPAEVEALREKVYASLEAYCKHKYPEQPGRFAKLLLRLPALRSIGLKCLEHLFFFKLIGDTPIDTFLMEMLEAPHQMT
Summary of the method: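 16 hr incubation of compound-treated RXR-alpha-UAS-bla HEK 293T cells (2% charcoal-stripped FBS, 37 C) preceded a 2 hr room-temperature LiveBLAzer FRET substrate step and blue/green fluorescence measurement.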

[11] = qHTS assay to identify small molecule agonists of the RXR signaling pathway - cell viability counter screen (AID 1159529)
Summary of the method: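 In this parallel viability measure, GeneBLAzer RXR-alpha HEK 293T cells (2% charcoal-stripped FBS) were given a 5 hr preincubation, treated with compounds 16 hr at 37 C, and read by CellTiter-Glo luminescence.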

[12] = qHTS assay to identify small molecule antagonists of the retinoid acid receptor (RAR) signaling pathway - cell viability counter screen (AID 1159551); note: nearly all actives have a fitted effect of over 35% in size
Summary of the method: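 Retinol-stimulated (1 uM final) C3RL4 cells, compound 6 h, 37 C; readout CellTiter-Glo luminescence (ATP) after 30 min RT incubation.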

[13] = qHTS assay to identify small molecule antagonists of the retinoic acid receptor (RAR) signaling pathway (AID 1159552; note: nearly all actives have a fitted effect of over 50% in size)
Summary of the method: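 C3RL4 RARE-luc cells, overnight plating; retinol 1 uM final added right after compound; 6 hr 37 C; luciferase read at 30 min RT.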

[14] = target: Luciferin 4-monooxygenase (Photinus pyralis) (UniProt P08659); test: qHTS assay to identify small molecule inhibitors of firefly luciferase (AID 1224835); note: series mostly up to about 120 µM; nearly all actives have a fitted effect of over 25% in size
Luciferin 4-monooxygenase (Photinus pyralis), sequence (P08659 whole entry, looked up): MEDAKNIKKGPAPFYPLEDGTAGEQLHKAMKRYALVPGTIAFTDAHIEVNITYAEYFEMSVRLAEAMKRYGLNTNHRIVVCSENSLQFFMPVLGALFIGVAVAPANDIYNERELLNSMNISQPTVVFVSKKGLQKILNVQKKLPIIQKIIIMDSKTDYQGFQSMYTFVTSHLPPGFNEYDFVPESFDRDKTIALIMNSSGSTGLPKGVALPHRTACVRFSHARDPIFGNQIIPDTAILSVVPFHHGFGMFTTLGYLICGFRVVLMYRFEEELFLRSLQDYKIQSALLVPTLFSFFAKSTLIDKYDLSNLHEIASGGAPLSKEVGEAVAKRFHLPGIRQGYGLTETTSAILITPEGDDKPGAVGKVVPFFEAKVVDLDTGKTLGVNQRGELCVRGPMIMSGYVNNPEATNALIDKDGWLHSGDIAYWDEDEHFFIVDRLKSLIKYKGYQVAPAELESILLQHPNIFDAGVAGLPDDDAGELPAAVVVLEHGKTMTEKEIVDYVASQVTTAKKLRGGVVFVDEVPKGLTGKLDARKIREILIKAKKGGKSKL
Summary of the method: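 Quantitative HTS format; KM concentrations of both substrates. Purified P. pyralis FLuc activity quantified from luminescence images.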

[15] = qHTS assay to identify small molecule agonists of the constitutive androstane receptor (CAR) signaling pathway - cell viability counter screen (AID 1224836); note: series mostly up to about 92 µM; nearly all actives have a fitted effect of over 45% in size
Summary of the method: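 Using CellTiter-Fluor, viability of HepG2 cells harbouring hCAR and CYP2B6-2.2kb was measured following 23 h incubation with a 15-concentration compound series plus PK11195 (0.75 uM final).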

[16] = qHTS assay to identify small molecule antagonists of the constitutive androstane receptor (CAR) signaling pathway - cell viability counter screen (AID 1224837); note: series mostly up to about 92 µM; nearly all actives have a fitted effect of over 45% in size
Summary of the method: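 Counter screen run in HepG2-CYP2B6-hCAR cells: 4 hr settle, compound titration (15 concentrations) with 50 nM CITCO, 23 hr at 37 C/5% CO2, CellTiter-Fluor fluorescence.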

[17] = target: Nuclear receptor subfamily 1 group I member 3 (Homo sapiens) (UniProt Q14994); test: qHTS assay to identify small molecule antagonists of the constitutive androstane receptor (CAR) signaling pathway (AID 1224838);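 note: HepG2 cells stably expressing hCAR with CYP2B6 luciferase reporter stimulated by CITCO; nearly all actives have a fitted effect of over 40% in size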
Nuclear receptor subfamily 1 group I member 3 (Homo sapiens), sequence (Q14994 whole entry, looked up): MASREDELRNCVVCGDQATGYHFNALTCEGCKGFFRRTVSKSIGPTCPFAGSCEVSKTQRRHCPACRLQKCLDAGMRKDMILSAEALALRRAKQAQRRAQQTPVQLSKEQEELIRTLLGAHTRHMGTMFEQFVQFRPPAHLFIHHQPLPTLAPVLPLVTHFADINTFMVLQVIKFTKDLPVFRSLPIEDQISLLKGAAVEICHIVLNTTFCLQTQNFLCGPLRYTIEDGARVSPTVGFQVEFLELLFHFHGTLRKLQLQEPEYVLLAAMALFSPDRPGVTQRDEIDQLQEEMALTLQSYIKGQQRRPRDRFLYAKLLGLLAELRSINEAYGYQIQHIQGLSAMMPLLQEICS
Summary of the method: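 Cell line: HepG2 double-stable for hCAR and CYP2B6-2.2kb reporter. Agonist: CITCO, 50 nM final. Compounds: 15 concentrations, 24 h, 37 C. Detection: ONE-Glo luminescence.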

[18] = qHTS assay to identify small molecule agonists of the retinoic acid receptor (RAR) signaling pathway (AID 1159553)
Summary of the method: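 Reporter readout comes from luciferase under RARE control in C3RL4 cells; compound exposure lasts 6 hr at 37 C in 5% CO2, and luminescence is recorded following a 30 min room-temperature incubation with reagent.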

[19] = qHTS assay to identify small molecule antagonists of the estrogen related receptor (ERR) signaling pathway from Tox21 library - cell viability counter screen (AID 1224834); note: nearly all actives have a fitted effect of over 30% in size
Summary of the method: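 After 17.5 h of compound exposure at 37 C, ERR cells are incubated with CellTiter-Fluor for 30 min and fluorescence intensity serves as the viability measure.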

Measured: Potency

Cc1ncc([N+](=O)[O-])n1CC(C)O (stereo not given)
not listed: [18] | [19]
inactive: all other assays above

COCCc1ccccn1
not listed: [5] | [19]
inactive: all other assays above

Cc1c(N)cccc1Cl
inactive: all assays above

COC(=O)/C=C\C(=O)O
inactive: all assays above

N#Cc1cscn1
inactive: all assays above

c1ccc2cnccc2c1
not listed: [8]
inactive: all other assays above

CCCC(=O)Nc1ccc(OCC(O)CNC(C)C)c(C(C)=O)c1 (stereo not given)
not listed: [5] | [12]
inactive: all other assays above

CC(=O)O[C@@H]1CC2CCC1(C)C2(C)C (stereo not given in full)
not listed: [5]
inactive: all other assays above

[O-][n+]1cccc(/C(Cl)=N/OC[C@@H](O)CN2CCCCC2)c1
not listed: [8] | [12]
inactive: all other assays above

CN(C)CCOC(=O)C(c1ccccc1)C1(O)CCCC1 (stereo not given)
not listed: [1] | [7] | [12]
inactive: all other assays above

OCC1(CO)COCOC1
not listed: [5]
inactive: all other assays above
